Experimental data: PubChem BioAssay AID2289 (National Center for Advancing Translational Sciences (NCATS), 2010)
Screen size: about 340,000 compounds; about 3,300 (0.97%) were called active. Not shown: some 9% with an inconclusive outcome. The call rests on the fitted dose curve; in most records, active means well fitted inhibition curve with a large enough effect; inconclusive means small, poorly fitted or top-dose-only effect, or effect the other way; inactive means flat fitted curve, though single readings scatter. The list shows a part of the results.

Test: qHTS Assay for Modulators of miRNAs and/or Inhibitors of miR-21; further: nearly all actives have a fitted effect of over 55% in size
Conditions: HeLa miR-21-FLuc reporter, luciferase luminescence, 48 h; actives lower the signal
In short: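 HeLa cells stably expressing CMV-driven firefly luciferase with a downstream miR-21 binding sequence, endogenously expressing miR-21, were treated with titrations (up to about 40uM final) for 48 hours at 37 degree Celsius. Luciferase luminescence was read after lysis.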
Potency means the concentration at half of the fitted maximal effect.

Potency, active:
C/C(N)=C(/C#N)C(=O)CSc1ccccc1F 8.26 µM
Cn1ncc2c(Nc3ccc4ccccc4c3)ncnc21 4.65 µM
O=C(O)c1cc(N/N=C/C=C/c2ccccc2)ccc1Cl 0.826 µM
O/N=C/c1ccnc(SCc2ccccc2)n1 10.4 µM
CC(=O)c1ccc(Oc2ncnc3c2oc2ccccc23)cc1 0.927 µM
CCn1cnc2cc(NCc3ccccc3Cl)ccc21 11.7 µM
O=C1CN(c2nc(-c3cccs3)nc3sc4c(c23)CCCC4)CCN1 10.4 µM
CN(C(=O)c1ccc2c(Cl)c3c(nc2c1)CCC3)c1ccccc1 14.7 µM
COC(=O)c1sc(-c2ccc(C(C)(C)C)cc2)cc1NC(=O)CCC(=O)O 5.21 µM
COc1ccc(N2C(=O)c3ccccc3NC2c2ccc(OC)c(Cn3nnc4ccccc43)c2)cc1 (stereo unspecified) 5.21 µM
COc1ccc(-c2csc(N3CCSCC3)n2)cc1 10.4 µM
O=C(OCc1nc2ccccc2s1)c1ccco1 7.36 µM
CCCCNC(=O)c1cc(-c2ccc(F)cc2)on1 3.29 µM
O=C(COc1ccccc1Cl)NC(=O)NC1CCCC1 8.26 µM
O=C(OCC(=O)N1CCOCC1)c1ccccc1Cc1ccccc1 2.93 µM
N/C(=N\OC(=O)c1ccco1)c1ccc(Cl)cc1 4.65 µM
COc1cc(/C=N/O)ccc1OCc1ccc([N+](=O)[O-])cc1 3.29 µM
c1ccc(N2CCN(c3cnc4ccccc4n3)CC2)cc1 1.04 µM
Nc1cccc(C(=O)OCC(=O)c2ccccc2)c1 7.36 µM
N#Cc1ccccc1NC(=O)c1cccc(COc2ccc(Cl)cc2Cl)c1 1.65 µM
O=C(CC1Sc2ccccc2NC1=O)c1ccc(Br)cc1 (stereo unspecified) 8.26 µM
CCSc1nnc2ccc(-c3ccc(C)cc3)nn12 16.5 µM
Cc1cccnc1Nc1nc(-c2ccc(O)cc2O)cs1 5.21 µM
Cc1[nH]c2ccccc2c1C(=O)CSC(=S)N1CCCCC1 3.29 µM
CCOCCn1c(N2CCN(c3ccccc3)CC2)nc2c1c(=O)[nH]c(=O)n2C 6.56 µM
CC(C)C(=O)Nc1ccc(NC(=O)c2cc3ccccc3o2)cc1 11.2 µM
CCSc1nc2c(cnn2-c2ccccc2)c(=O)n1N 2.33 µM
Cc1ccc(-n2nnc(-c3nsc(NC(=O)c4ccccc4)n3)c2C)cc1 5.21 µM
O=C(Nc1ccc(-c2nc3ccccc3s2)c(O)c1)C1=COCCO1 0.261 µM
O=C(Nc1cccc2ccccc12)N1N=CCC1c1ccccc1 (stereo unspecified) 6.56 µM
CCOC(=O)c1cc2c(=O)c3cc(C)ccc3oc2nc1C 1.04 µM
CCN(CC)CCN(C(=O)c1ccc2ncsc2c1)c1nc2cc3c(cc2s1)OCO3 1.04 µM
O=C(CCCc1ccccc1)c1ccccc1 2.07 µM
Fc1cccc(/C=N/Nc2ncnc3nc[nH]c23)c1 1.65 µM
CCCNC(=O)c1cc(-c2ccc(OC)cc2)on1 0.927 µM
CNc1nc(N2CCc3ccccc32)ncc1F 1.85 µM
COc1ccc2cc3cc(C(=O)N4CCCCCC4)oc3nc2c1 0.414 µM
Cc1ccc(NC(=O)CNCc2cccs2)c(Br)c1 14.7 µM
Cc1ccc(-c2cc(C(=O)NC3CCCC3)no2)cc1 1.31 µM
CCc1ccc(C(=O)N/N=C(\C)c2ccncc2)s1 20.7 µM
CCOc1ccc(NC(=O)c2ccccc2SC)cc1 7.36 µM
Cc1ccc(CNc2ccc3c(c2)ncn3C(C)C)cc1 3.29 µM
O=C(NCC1CCCO1)c1sc2ccccc2c1Cl (stereo unspecified) 3.29 µM
Cc1ccc(SC[C@H](c2ccccc2)N2CCN(C)CCC2=O)cc1 9.27 µM
CN1/C(=C\C(=O)c2cccc([N+](=O)[O-])c2)Sc2ccccc21 0.329 µM
Cc1cc(-c2ccccc2)nc(-c2ccccc2)c1C 7.36 µM
COc1ccccc1NC(=O)Nc1ccc(N2CCOCC2)cc1 8.26 µM
N#Cc1c(/N=C/c2cccs2)sc2c1CCCCC2 0.464 µM
O=C(Nc1ccc(Cl)cc1Cl)c1ccc2ncsc2c1 2.33 µM
O=C(Cn1cnc2ccccc2c1=O)c1ccc(Cl)cc1 7.36 µM
FC(F)(F)c1ccc(NCc2ccccn2)nc1 13.1 µM
O=C(Cc1cccs1)N/N=C/C=C/c1ccccc1[N+](=O)[O-] 6.56 µM
O=C(COc1ccc(F)cc1Br)NCc1ccccn1 14.7 µM
Clc1ccccc1/C=C/c1nc(-c2cccnc2)no1 0.656 µM
O=C1CCNc2ccc(-c3ccccc3)cc21 6.56 µM
CCN(CC)c1ccc(N=Nc2nn(C)c(C)c2[N+](=O)[O-])cc1 0.736 µM
CCC1CCCCN1CCCNC(=O)c1ccc2nc(N3CCC(C)CC3)sc2c1 (stereo unspecified) 0.0656 µM
CC1CC1C(=O)OCC(=O)Nc1ccc(N=Nc2ccccc2)cc1 (stereo unspecified) 1.47 µM
COCCCNC(=O)COc1ccc(Br)cc1Cl 10.4 µM
CSc1nc(N)n2nc(-c3ccc(Cl)cc3)cc2n1 0.826 µM
COc1ccc(CNC(=S)N/N=C(/C)c2ccccc2)cc1 11.7 µM
Cc1nc(NC(=S)NC(=O)c2cccs2)ccc1Br 14.7 µM
O=C(COc1ccc(F)cc1Br)N1CCc2ccccc21 1.26 µM
CC1CCC(NC(=O)CNC(=O)c2cccs2)CC1 (stereo unspecified) 3.29 µM
O=C(NC(=S)Nc1nc2ccccc2s1)c1ccco1 1.17 µM
Oc1c(/C=N/c2ccccn2)sc2ccccc12 2.07 µM
c1ccc(CN2CCN(c3nc4ccccc4s3)CC2)cc1 1.31 µM
Cc1cccc(NC(=O)c2cc(-c3cc(C)c(C)cc3O)n[nH]2)c1 0.736 µM
O=C(c1cc(-c2cccc(Cl)c2)on1)N1CCCCCC1 4.65 µM
O=C(OCc1csc(-c2ccccc2)n1)c1ccccc1O 9.27 µM
CCc1ccc(C(=O)NC(=S)Nc2ccc3c(c2)OCCO3)cc1 2.07 µM
CCCC(=O)Nc1ccc(NC(=O)C23CC4CC(CC(C4)C2)C3)cn1 18.5 µM
CCc1ccc2[nH]c(C(=O)Nc3ccc(Br)c(C)n3)cc2c1 1.65 µM
O=C(NC1CC(=O)c2sccc21)c1ccc(Cl)cc1Cl (stereo unspecified) 13.1 µM
O=C(N/N=C/c1ccccc1F)NC1CCCCC1 10.4 µM
O=C1c2ccccc2-c2nc3ccccc3cc21 1.47 µM
CC(C)Oc1ccc2c(=O)c(-c3ccccc3)coc2c1 0.464 µM
Cc1cccc(C)c1Nc1nnc(SCc2nc3ccccc3s2)s1 4.65 µM
COc1cccc(-n2nnc(-c3nc(-c4cccs4)no3)c2N)c1 1.04 µM
CN(c1ccccc1)S(=O)(=O)c1nnc(NC(=O)c2cccs2)s1 0.117 µM
O=C(O)c1ccc(N/N=C/C(Br)=C/c2ccccc2)cc1 1.17 µM
C=CCn1c(SCC(=O)Nc2ccc(-c3nc4ccc(C)cc4s3)cc2)nnc1-c1ccccc1 1.17 µM
CC(C)Sc1ncnc2c1cnn2-c1ccccc1 2.61 µM
CC(=O)N1CCC(=NNC(=O)c2cccs2)CC1 3.69 µM
COc1ccc2cnn(-c3ccc(C)cc3)c(=O)c2c1OC 6.56 µM
COc1ccc2c(c1)CC/C(=C/c1ccco1)C2=O 1.85 µM
C/C(=C\C(=O)c1ccccc1)Nc1cccc(O)c1 4.65 µM
O=C(COc1ccc(F)cc1)N1CCC(c2ccccc2)C1 (stereo unspecified) 13.1 µM
Cc1ccccc1CSc1ccc(-c2ccc3c(c2)OCO3)nn1 14.7 µM
Brc1ccc2oc(-c3ccn[nH]3)cc2c1 2.93 µM
Cc1ccsc1C(=O)OCC(=O)N1CCc2ccccc2C1 3.29 µM
COc1cccc(CN=C2Nc3ccccc3CS2)c1 4.65 µM
CSc1ccc(CNC(=O)c2ccc(NC(=O)c3nsc4ccccc34)cc2)cc1 0.585 µM
O=C(Nc1ccc(N=Nc2ccccc2)cc1)c1ccccc1Cl 1.04 µM
O=S(=O)(Nc1ccc(-c2nc3cccnc3s2)cc1)c1ccccc1F 13.1 µM
Cc1ccc(/C(N)=N/OC(=O)c2ccc(Cl)cc2Cl)cc1 1.04 µM
COc1ccc(Nc2nc(N)nc(CSC(=S)N3CCOCC3)n2)cc1 16.5 µM
Cc1cccc(C)c1NC(=O)c1c[nH]c2ccccc12 3.69 µM
COc1ccccc1C(=O)OCc1cc(=O)n2nc(C3CC3)sc2n1 13.1 µM
Nc1ccccc1C(=O)N/N=C1\C2CN3CCN(C2)CC1(c1ccccc1)C3 7.36 µM
COc1cc(/C=N/Nc2ccc(C(=O)O)cc2)cc(OC)c1OC 2.33 µM
CCCCOC(=O)c1sc2nc(C)cc(C)c2c1N 5.85 µM
C/C(=N\NC(=O)c1nn(C)c(C)c1Br)c1cccc(NC(=O)c2ccoc2C)c1 3.69 µM
COc1cc(Cl)cc(/C=C/c2ccc3ccccc3n2)c1OC(C)=O 0.414 µM
Cc1ccc2cc(NC(=O)c3ccccc3C)ccc2n1 5.85 µM
COc1ccc2nc(SCC(C)=O)c(C#N)cc2c1 0.165 µM
